From the supplement of paper PMC11417369
Over roughly 25,000 sequences, “ln(normalized median fluorescence intensity)” has its median near 9.7; the highest 2% begin near 11. The entries come from a sample that favours the highest values as a whole.

Test system: PfAP2-HC AP2 domain (GST-tagged)
Experiment: gcPBM binding intensity (ln(normalized median fluorescence intensity)); higher = stronger DNA binding
Outline: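 Each value is the highest Masliner-normalised natural-log median intensity across replicate spots of either orientation of a probe. The probes were primer-extended double-stranded 36-bp intergenic genomic sequences on an Agilent 4 × 180k array, alongside negative controls, exposed for 1 h to GST-tagged P. falciparum DNA-binding domains expressed in E. coli. Bound protein was picked up with Alexa488 anti-GST antibody and scanned at 488 nm.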

Row | Sequence | gcPBM binding intensity (ln)
1 | ATCGGTAATATTAACACACACATTTATTTATATTTA [CACACA_site6638] | 10.1
2 | AAAAAATACATCAAAAGAAACATATATATATATATA [GTGCAC_negctrl_site719] | 9.59
3 | TGCATATACGCAAGCACACATATATATATATATATA [CACACA_site1069] | 9.6
4 | AAAAAAAAAACACGCGCACACACACCCACCCACCCA [CACACA_site8689] | 10.9
5 | TAATAAAACATATATACACACATTATAAATACATAT [CACACA_site5014] | 10
6 | AAAATAAAATAAAACACAAAAAAATAAAACAAAATA [CACACA_negctrl_site16] | 9.78
7 | GGAATAACCAGACACACACACACATATATATATATA [CACACA_site3541] | 10.9
8 | AGAGTATATAAAGTAACACACAATAAAATAAAATAA [CACACA_site2328] | 10.3
9 | TGTATCCATATTTGTTCACACACACCCATATTTATA [CACACA_site9190] | 10.4
10 | ATGGTACATACATACACACACACAAAAAAAAAAAAA [CACACA_site1578] | 11.3
11 | TATATATATATATACACACACACACCCATATATATA [CACACA_site2538] | 10.4
12 | TAAATCCGCAGGCACACACACATATTAATAAAAAAA [CACACA_site3991] | 10.8
13 | AAAGGATATGGACACACACACACATATATATATATA [CACACA_site8686] | 10.6
14 | GATATGTACTAATACACACACATATATATATATATA [CACACA_site1022] | 10.2
15 | TATTTATATGGACACACACACATATAAATAAATAAA [CACACA_site6346] | 10.2
16 | GGCATACACGGACACACACACACACCGACATATATA [CACACA_site4493] | 11.5
17 | ATAGTATAACAGCAATGTACACATATTTGTGTATAT [XGTACX_site7899] | 10
18 | TATCAAAATTAGTATACACACAAAATTAATCAAATA [CACACA_site7117] | 9.86
19 | ACTTACCCATTTATTACACACATAAAGGAAAATTTT [CACACA_site4873] | 9.88

Row | Sequence | gcPBM binding intensity (ln)
20 | TCTATTTTTTATATGGTGCATTGTTCTTATTAATAT [GTGCAC_site9392] | 9.77
21 | ATATATATATATATGTGTACTAATAAGGTTAAATAA [XGTACX_site1535] | 9.85
22 | GTTATAGAAGCATTCACACACACACGGACATACACA [CACACA_site6801] | 10.7
23 | TTTTTTTTAATTGTGATACGTATATTATTTAATGAT [CACACA_negctrl_site38] | 9.59
24 | CACAGACACGGACACACACACACACCCAGACACATA [CACACA_site4357] | 11.6
25 | CCATTTACATTGTGAAGTACTAAAAAAAAATGTAGA [XGTACX_site7882] | 9.48
26 | ATTTATTTATATTTAGTGCAATACTATTTTTAAATA [GTGCAC_site9886] | 9.48
27 | ATAATAAGGTTAAGCACACATATTACATATATAACT [CACACA_site3356] | 10
28 | CCTTTAAGCAAAAACACACACACATATATATATATA [CACACA_site348] | 10
29 | TATCATTGTTCATGCTTGCACTTTTGTTACTGTTCC [GTGCAC_site9425] | 9.87
30 | AACAAACACGGACACACACACACACTAGAATGATTA [CACACA_site5364] | 10.7
31 | AAAAAAAAAAGAACCCGTACATAAATAATATATATA [XGTACX_site164] | 9.73
32 | TATAAATATACACCCACACACATATATAAATAAATA [CACACA_site7717] | 10.8
33 | AAATAAAAAGGGTGCACACAAAAATATATATATATA [CACACA_site1728] | 9.94
34 | TAAAACAAAATAACATGTACAAAAAAAAAAAAAAAA [XGTACX_site2915] | 9.24
35 | ATTTGAAATGCATGAACACACACAGCTATAAATGCA [CACACA_site8229] | 9.82
36 | AAAGCACCCAGGCACACACACAAAGGAAAAGAAAAA [CACACA_site232] | 11
37 | TTTATTTTGTTTTCTTGTACATAAATAATTACATAT [XGTACX_site4227] | 9.86
38 | CATATATAAAAAAACACACACATATATATATATATA [CACACA_site1195] | 10.2

Row | Sequence | gcPBM binding intensity (ln)
39 | TACAATACCGTACAGGTGCAACTAGCCAAAAAAAAG | 9.75
40 | ATTAAATCCGCACGCACACACACATATTAATAAAAA [CACACA_site3992] | 11.1
41 | AAAAAAAAAAAAAACACACACACAAATACAAATGGT [CACACA_site1721] | 10.5
42 | AGCTCTATATTTTACACATGCGATTTGGATATATAT [TGCATGCA_site105] | 9.84
43 | CAATCAAATGGACACACACACACCTAAACATAAAAG [CACACA_site5524] | 10.5
44 | ATATTAAAGATATATACACACATATTTATAAATATA [CACACA_site7127] | 9.78
45 | CATACAGATATATATACACACATACAGATAAATACA [CACACA_site4592] | 9.95
46 | TATAAAAATAAGCACACACACAAATATAGATTTATT [CACACA_site6558] | 11.3
47 | TAGGAAAAGAAAAGCACACACATAAATAGATATATA [CACACA_site6382] | 10.3
48 | TAATTAAAATCATATACACACCCATATATATATATA [CACACA_site8524] | 10
49 | AAAAAAAAAATACATACACACACACCCACCCATATA [CACACA_site9187] | 10.5
50 | AGCTGAAAAAAAAGCTTGCACACGTATTTGCTTTAT [CACACA_site1512] | 9.81
51 | AAAACACGCGGACACACACACACACGCCCACATATA [CACACA_site7105] | 10.6
52 | AAAAAAAAAAAACACACACACATATATATATATATA [CACACA_site732] | 11.1
53 | ATATTAATTATAACTTGTACGTAAAAGGAAAACAAT [XGTACX_site3269] | 9.76
54 | GCTTTTGTCATGTGCACACACGTATATATTATATAT [CACACA_site6146] | 10.9
55 | AAAAATAAAGAAACAGGTACGCATATATTAAGATAT [XGTACX_site8097] | 9.98
56 | ATCTTATATGATCACACACACACGCACAAAACAGAA [CACACA_site4913] | 10.4
